The list is not random: actives were taken first. Their share in the collection is about 2.1%.
M18AAP inhibitor: PfM18AAP inhibitors, malaria aminopeptidase, primary screen, biochemical, QFRET, recombinant enzyme; M18 aspartyl aminopeptidase (Plasmodium falciparum 3D7); H-Glu-NHMec fluorogenic cleavage; inhibition, % at 7.35 µM; hit rate 1.2% among 290,000; AID 1822, 2009;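 active = inhibition above the campaign mean inhibition over all tested compounds plus 3 SD, cut at about 28% in these data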;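 also: 0% = plate median of test compound wells and 100% = 2 mM ZnCl2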
Rin1 Abl inh: inhibitors of Rin1-Abl protein binding, primary screen, biochemical, TR-FRET; Tyrosine-protein kinase ABL1 (Homo sapiens) + Ras and Rab interactor 1 (Homo sapiens), …; inhibition, % at 7.35 µM; hit rate 0.4% among 360,000; in the data active = inhibition above about 5%, passing the limit was not always enough
Fh CTSL1 inh: Fasciola hepatica cathepsin L1 inhibitors, primary screen, counter-screen for PFM18AAP inhibitor project, biochemical, QFRET, fluorogenic peptide substrate | recombinant F. hepatica cathepsin L1, Z-Leu-Arg-MCA fluorescence | inhibition, % at 5.96 µM | hit rate 0.49% among 300,000 | AID 1906, 2009;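 active = inhibition above the mean of all tested compounds plus 3 SD, set per screening campaign, cut at about 17% in these data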;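 also: 0% = plate median of test compound wells and 100% = 1 µM Z-Phe-Ala-diazomethylketone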
Calb FLC: C. albicans growth inhibition with fluconazole, primary screen, CaCi-2 strain, Alamar Blue fluorescence; AID 1979, 2009; growth inhibition, % (no concentration beside the values); hit rate 0.57% among 300,000; C. albicans CaCi-2 (fluconazole-resistant clinical isolate) + fluconazole, 48 h;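 active = growth inhibition above about 58% in most replicates, limit read from the data, passing the limit was not always enough; inconclusive = exactly half the replicates above a set limit; inactive = most replicates below a set limit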;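 also: all wells also contain fluconazole at 8 µg/ml as a sub-toxic cotreatment; 0% = median of DMSO wells and 100% = median of geldanamycin control wells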
* = called active by the depositor; ? = inconclusive; / = no result given; ! = not active in a repeat.

SMILES	M18AAP inhibitor	Rin1 Abl inh	Fh CTSL1 inh	Calb FLC
CCCCN1C(=O)/C(=C/C=C2\Oc3ccccc3N2CC)SC1=S	2	2	/	17
Cn1c(=O)c(C(=O)COc2ccc(F)cc2Cl)c(N)n(Cc2ccccc2)c1=O	0	2	31*	-1
O=c1cc(-c2ccccc2)oc2cc(O)c(O)c(O)c12	/	21*	/	/
COc1cccc(/C=N/NC(=O)NC23CC4CC(CC(C4)C2)C3)c1O	/	8.1*	-1	5
O=C(CSc1ccccn1)NCc1ccc2c(c1)OCO2	-5	-2	17*	-29
O=C(CC(=O)c1cc(Cl)ccc1O)c1ccccc1	7	-4	0	34
CCCCCCCCCCCCCCCCn1cc[n+](C)c1	1	-3	7	86*!
CCCCNc1cc(NC(C)=O)cc2cc(OC)c(OC)cc12	28*	-6	-1	25
O=S(=O)(c1ccc(Cl)c(Cl)c1)c1snnc1-c1ccccc1	0	-1	/	95*
CCN(CC)CCN(Cc1cc2cc3c(cc2[nH]c1=O)OCCO3)C(=S)NCC1CCCO1 (centres undefined)	6	0	-2	-3
O=c1c(F)cn(C2CCCO2)c(=O)n1Cc1c(F)cccc1Cl (centres undefined)	0	-1	-6	107*
Cc1ccc(N2CC(=O)Nc3c(sc4nc(C)cc(C)c34)C2=O)cc1	4	1	29*	-2
Cc1ccc(OCCNC(=O)Cc2ccc(S(=O)(=O)N3CCOCC3)s2)cc1	-4	0	5	6
CCN(CCCNC(=O)CCc1nc(-c2ccc(OC)cc2)no1)c1cccc(C)c1	32*	-5	2	-17
CCOc1cc(/C=C2\C(=O)N(c3ccc(C(N)=O)cc3)N=C2C)ccc1OC(=O)c1cccs1	6	0	-4	1
O=C(O)CSc1nnnn1-c1ccccc1	-1	0	-6	9
CC(C)(C)c1ccc(C(=O)Nn2cnnc2)cc1	13	-3	-1	0
O=[N+]([O-])CC(c1ccccc1)P(=O)(c1ccccc1)c1ccccc1 (centres undefined)	0	1	1	94*
CCc1ccc(N2C(=O)C(Cl)=C(N3CCOCC3)C2=O)cc1	18	-1	32*	-8
COc1c(C)cc(C(=O)C2CCCN(C(=O)Cn3nc(C)nc3C)C2)cc1C (centres undefined)	-9	1	-3	-1
CC(C)CN(C(=O)COC(=O)c1ccccc1NCc1ccco1)c1c(N)n(Cc2ccccc2)c(=O)[nH]c1=O	/	2	2	-21
COC(=O)c1ccc(N2NC(=O)/C(=C/c3ccc(-c4ccc(Cl)c(C(=O)O)c4)o3)C2=O)cc1	6	-5	/	62*
Cc1cccc2c(N)c3c(nc12)N(C)CC3	31*	2	-4	-6
NC(=O)c1ccc(NC(=O)CN2C(=O)NC(c3ccccc3)(c3ccccc3)C2=O)cc1	-2	-1	-3	2
Cc1[nH]n(-c2ccccc2)c(=O)c1/C=N/Nc1nncc(-c2ccccc2)n1	2	-4	6	105*
SMILES	M18AAP inhibitor	Rin1 Abl inh	Fh CTSL1 inh	Calb FLC
COc1ccc(C(C#N)N2N=C(C)CC2c2ccccc2)cc1 (centres undefined)	-2	4	3	-4
N=C1/C(=C\c2coc3ccc(O)cc3c2=O)C(=O)N=C2SC=CN12	49*	-2	2	7
CC(C)C(=O)N1CCC2(CC1)Oc1ccc(Cl)cc1C(=O)C21CC(c2cccnc2)=NO1 (centres undefined)	/	1	-1	29
O=C1/C(=C/c2cccnc2)SC(=S)N1C1CCS(=O)(=O)C1 (centres undefined)	11	-3	-2	65
CC(=O)c1sc(NC(=O)CCS(=O)(=O)c2ccccc2)nc1C	-8	-1	1	86*
Cc1ccccc1OCC(=O)N/N=C/c1ccc([N+](=O)[O-])o1	3	-1	3	30
CCn1nc([N+](=O)[O-])c(C(C#N)c2nc3ccccc3n2C)c(Cl)c1=O (centres undefined)	1	-5	-4	9
O=C(N/N=C/c1cccc(Cl)c1Cl)Nc1ccccc1	2	2	-5	10
CCCNS(=O)(=O)c1cc(CN2C(=O)c3cccnc3C2=O)ccc1OC	-2	-1	0	-5
COc1ccc(OC)c(NC(=O)c2c3c(nc4ccccc24)CCC3)c1	0	2	-1	66*
O=C1Nc2ccccc2C(O)(C(=O)NCc2ccco2)N1c1ccc(Cl)c(Cl)c1 (centres undefined)	-9	-5	66*	17
O=C(O)COc1ccccc1Cc1ccccc1	-7	1	2	-2
COc1cnc(-c2ccccn2)nc1Sc1ccccc1Cl	2	1	3	81*
COc1cc(/C=C2\SC(=S)N(C(C(=O)O)c3ccccc3)C2=O)ccc1O (centres undefined)	23	-1	3	1
CCOC(=O)c1cnc(-n2cc(C)cn2)nc1Nc1ccccc1OCC	9	-7	-1	99*
Cc1ccc(-n2c(-c3ccc(Cl)cc3)c[n+]3c2CCC3)cc1	3	-2	1	5
COc1cc(C(=O)NCC(=O)NCC(c2ccco2)N2CCCCC2)cc(OC)c1OC (centres undefined)	/	1	/	/
COc1ccc(C(C#N)=C2C=CC(=NO)C=C2)cc1	29*	1	0	2
COc1ccc(NC(=O)C2C3C=CC4(O3)C2C(=O)N(CCN2CCCCC2)C4C(=O)NC2CCCC(C)C2C)cc1 (centres undefined)	0	3	20*	32
COc1ccccc1NC(=O)CCC(=O)OCc1ccc([N+](=O)[O-])cc1	-11	-1	-41	10
Cc1cccc(N2CSC3=C(C#N)C(c4ccc(C)o4)CC(=O)N3C2)c1 (centres undefined)	33*	/	-4	0
Cc1nc2c(-c3ccc(Cl)cc3)cnn2c(N)c1-c1ccc(F)cc1	-4	2	1	32
Cc1c(Cl)c([N+](=O)[O-])nn1CC(=O)NC12CC3CC(CC(C3)C1)C2	6	-2	0	-5
Cc1cc(C)nc(NC(=O)/C=C/c2ccc(Cl)cc2Cl)c1	-2	-1	19*	-12
Cc1cccc(NC(=S)NNC(=O)c2csc(C(C)C)c2)c1	8	2	1	92*
SMILES	M18AAP inhibitor	Rin1 Abl inh	Fh CTSL1 inh	Calb FLC
Cc1onc(-c2ccccc2)c1C(=O)NCCc1ccncc1	3	0	2	1
O=C(NN=C1CCCC1)c1cc(Br)ccc1O	-1	0	4	-4
COc1cccc(OC)c1OCCN(C)C	31*	-3	2	-3
CCCSc1ccc([C@@H]2[C@H]3C(=O)N(CC)C(=O)[C@H]3[C@]3(C(=O)OC)CCCCN23)cc1	/	1	3	6
CS/C(=C\[N+](=O)[O-])Nc1ccc(Cl)cc1	7	0	-5	102*
CC(=O)N1N=C(c2ccc(Br)cc2)CC1c1ccc(Br)cc1 (centres undefined)	/	-3	/	/

Source: PubChem
